Bioassay records from PubChem BioAssay.
Peg3 promoter: reduces Peg3 promoter-driven luciferase expression in HeLa | 360,000 tested, 1.7% active | HeLa PEG-Prom luciferase reporter, luminescence, overnight | inhibition, % at 20 µM;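 active = inhibition of at least 50% at 20 µM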
HIF-2a block: HIF-2a inhibition | 360,000 tested, 0.72% active | AID 624352 | inhibition, % at 18.8 µM | 786-0 RCC cells HIF-2a reporter, luciferase luminescence, overnight;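 active = inhibition of the luminescence signal of 40% or more relative to plate controls, in a single-dose primary screen at 18.75 µM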
CF NFkB block: inhibitors of cystic fibrosis induced NF-kB. 360,000 tested, 0.86% active. KKLEB NF-kB-GFP reporter, PAF-induced, GFP fluorescence overnight. inhibition, % at 5 µM;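 active = at least 50% inhibition at 5 µM, scaled per plate between neutral and stimulator controls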;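 note: PAF is a Pseudomonas aeruginosa culture filtrate used as stimulus; plate controls were PAF-stimulated DMSO wells for no effect and unstimulated DMSO wells for full effect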
KKLEB tox: counter-screen for CF NF-kB inhibitors: cytotoxicity | KKLEB CF airway cells viability, ATPlite luminescence, overnight; hits give low values; cells stimulated with P. aeruginosa culture filtrate | activity change (cytotoxicity), % at 5 µM | 360,000 tested, 0.36% active | AID 602141;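 active = corrected activity change at or below -50% at 5 µM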
TROY NFkB inh: TROY signaling inhibition. Q293 LMP1-TROYcd NF-kB luciferase reporter, 4 h. inhibition, % at 10 µM. 360,000 tested, 0.98% active. AID 1347056;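 active = compounds whose plate-normalised and pattern-corrected inhibition of the luciferase reporter signal at the single screening dose is 50% or more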
TWEAK Fn14 block: blocks TWEAK-Fn14 interaction in a reporter cell assay. TWEAK-stimulated Fn14 reporter cells, luciferase luminescence, 8 h. inhibition, % at 10 µM. 360,000 tested, 2% active. AID 1159606; in the data active = inhibition above about 50%
* hit, by the source's call; / = no result given; ! = a repeat was not active. An excerpt weighted towards active compounds, which were near 4% of everything screened.

SMILES	Peg3 promoter	HIF-2a block	CF NFkB block	KKLEB tox	TROY NFkB inh	TWEAK Fn14 block
Cc1ccccc1CCNC(=O)Cn1ccc2cc(S(=O)(=O)N3CCCC3)ccc21	18	9	-1	-8	2	-13
O=c1cc(Nc2ccc3c(c2)OCCO3)[nH]c(=O)n1-c1ccc(Cl)cc1	-2	4	4	-12	64*	72*
CCN(Cc1nc(-c2ccc(OC)c(OC)c2)no1)C(=O)c1ccc2c(c1)OCO2	11	12	-4	3	12	47
CC(=O)OCC(=O)c1c[nH]c2ccccc12	-5	32	-9	-8	-10	-8
COc1ccccc1NC(=O)Nc1nc(C(N)CC(C)C)cs1 (centres undefined)	61*	5	-4	-4	5	10
COc1cc(CN2CCc3ccccc3C2)ccc1O	49	-48	19	-8	19	91*
Cc1nc(SCC(=O)N2c3ccccc3NC(=O)CC2C)c2c(C)c(C)sc2n1 (centres undefined)	-6	23	4	-11	13	1
CC12CCC(=O)C=C1CCC1C2C(O)CC2(C)C1CCC2(O)C(=O)CO (centres undefined)	-15	24	61*	21	20	-20
COc1ccc(-c2cc3nc(-c4ccccc4)cc(N4CCN(C(=O)c5ccoc5)CC4)n3n2)cc1	55*	-9	-4	4	-25	14
CC(C)C[C@@H](CN)NC(=O)c1nc[nH]c1C(=O)N[C@@H](C)C(=O)CNC[C@H](CC(C)C)NC(=O)c1nc[nH]c1C(=O)N[C@@H](Cc1ccccc1)C(=O)O	-12	-11	-6	10	-8	17
O=C(COC(=O)c1ccc(OC(F)F)cc1)NCC1CCCO1 (centres undefined)	8	2	-34	24	2	-11
CCN(CC)CCCN(C(=O)c1ccco1)c1nc(-c2ccc(Cl)cc2)cs1	64*	13	7	0	-47	-50
CC1(C)CC2CC(C)(CN2C(=O)c2cc(-c3ccc(O)cc3)on2)C1 (centres undefined)	-20	2	-11	2	62*	-35
Nc1nc2c(nnn2Cc2ccc(Cl)c(Cl)c2)c(=O)[nH]1	3	6	0	4	2	-23
O=C(CCCN1C(=O)/C(=C/c2cccs2)SC1=S)Nc1ccc(C(=O)O)cc1	13	6	-7	9	-9	-5
CC1CCC(NC(=O)CN2CCN(S(=O)(=O)c3ccc(Br)s3)CC2)CC1 (centres undefined)	12	-3	13	1	6	-19
O=[N+]([O-])c1ccc(-c2nc(-c3cccs3)c(-c3cccs3)[nH]2)cc1	43	-14	2	-4	66*	79*
CC(C)CC(NC(=O)c1ccc(Cl)cc1)C(=O)OCC(=O)c1ccc2c(c1)NC(=O)CO2 (centres undefined)	84*	26	2	-6	-12	-11
COc1ccc(C[C@H]2CN3C(=NC[C@H]3Cc3ccccc3)N2CCNC(=O)CCC2CCCCC2)cc1	90*	-6	22	-16	-13	-5
COc1ccc(NC(=O)/C(Cl)=C(/Cl)S(=O)(=O)Cc2ccc(C)cc2)cn1	105*	96*	87*	-71*	86*	103*
Cc1cc(C)cc(NC(=S)NCc2ccc3[nH]c4c(c3c2)CCCC4)c1	67*	0	-1	-1	-16	-17
CCOC(=O)C1CCN(C(=O)CNC(=O)Cn2c(C)cc3ccccc3c2=O)CC1	5	15	2	2	6	2
COc1ccc(/C=C2/CCC(CN3CCOCC3)C2=O)cc1 (centres undefined)	101*	87*	66*	-55*	-18	66*
C[C@@H]1CN([C@@H](C)CO)C(=O)Cc2cc(NC(=O)Nc3ccc(C(F)(F)F)cc3)ccc2O[C@@H]1CN(C)S(=O)(=O)c1ccc(Cl)cc1	60*	-15	26	-5	5	39
CC(C)c1ccc(S(=O)(=O)c2cc3cc(Br)ccc3oc2=O)cc1	88*	14	37	-25	-7	54*
SMILES	Peg3 promoter	HIF-2a block	CF NFkB block	KKLEB tox	TROY NFkB inh	TWEAK Fn14 block
CCc1[nH]nc2c1C(c1ccsc1)C(C#N)=C(N)O2 (centres undefined)	4	30	-6	2	19	3
O=C1C2CC=CCC2C(=O)N1c1ccc(NCCc2ccc(O)cc2)c([N+](=O)[O-])c1 (centres undefined)	-32	-57	18	-8	1	57*
CCNc1nc(NCC)n2c(SC(C(=O)Nc3cc(Cl)cc(Cl)c3)c3ccccc3)nnc2n1 (centres undefined)	76*	20	35	-30	47	67*
CC[C@]12c3[nH]c4cc(CCC(=O)N(C)C)ccc4c3CCN1C(=O)[C@@H](CC(=O)NCC13CC4CC(CC(C4)C1)C3)C[C@@H]2C(=O)N1CCN(C(=O)c2ccco2)CC1	-10	-22	-113	11	-2	96*
CCN(CC)c1ccc(-c2sc(Nc3ccccc3)n[n+]2-c2ccc(F)cc2)cc1	-18	-7	-36	14	13	16
CC(C)(C)c1ccc(C(=O)Nc2ccc(O)c3c(=O)cc(-c4cccc(Cl)c4)oc23)cc1	3	-22	26	-20	7	-21
c1ccc2c(C[C@@H]3CNCCN3CC3CCCCC3)cccc2c1	94*	8	11	-3	4	-11
O=[N+]([O-])c1cc(Cl)ccc1N1CCCC1	-2	13	14	1	16	0
COc1ccc(/C=C2\CCC/C(=C\c3ccc(OC)c(OC)c3OC)C2=O)c(OC)c1OC	23	20	5	-2	21	7
CCOc1ccc(NC(=O)CN(C)C2=NS(=O)(=O)c3ccccc32)cc1	4	7	7	-2	8	22
CCN(CC)S(=O)(=O)c1ccc(NC(=O)C2CC(=O)N(c3ccc4c(c3)OCCO4)C2)cc1 (centres undefined)	-32	15	15	2	7	60*
O=C(CC1C(=O)NCCN1Cc1ccc(Cl)c(F)c1)NC1CCCCC1 (centres undefined)	5	5	-5	3	-38	9
CC(=O)c1cccc(-c2ccnc3c2CC(C(=O)Nc2cccc(Oc4ccccc4)c2)O3)c1 (centres undefined)	13	-4	16	-18	3	26
Cc1ccc(N=Nc2ccc(O)c3ncccc23)cc1	28	7	16	-9	-33	-81
Cc1ccc(C(=O)Nc2nccs2)cc1S(=O)(=O)N1CCCCC1	-20	-75	16	1	1	15
Cn1ncc2c(Nc3cccc(Cl)c3)nc(Nc3cccc(Cl)c3)nc21	31	-29	11	-2	21	60*
COc1ccc(-c2coc3c(C(=O)Nc4cccc(C(C)=O)c4)cccc23)c(C)c1	-18	-19	1	-12	22	8
COc1cc([N+](=O)[O-])ccc1-c1ccc(/C=C2\C(=O)ON=C2c2ccccc2)o1	103*	9	87*	-25	-2	68*
C=C(c1ccc(O)cc1)c1ccc(O)cc1	-14	35	-15	11	51*	42
CN(C)CCNc1ncnc2ccccc12	-6	0	2	7	-5	3
C[C@]12C=CC(=O)C=C1CC[C@@H]1[C@@H]2[C@@H](O)C[C@@]2(C)[C@H]1CC[C@]2(O)C(=O)COC(=O)CCC(=O)NCCc1ccc(O)cc1	-23	13	80*	34	1	-4
COc1cccc(/C=C2\SC(=S)N(CCC(=O)N3CCCCC3)C2=O)c1	90*	46*	48	7	-2	-9
Cc1ccc(SCCC(=O)N(C)CC(=O)Nc2c(C)cccc2C)cc1	2	1	15	-2	10	5
